In PubChem BioAssay (Tox21):
Records with an inconclusive call do not appear. The source made the active and inactive calls. Unless noted, calls follow the shape of the full dose curve.

Tests used:
[1] = Nuclear factor erythroid 2-related factor 2/antioxidant responsive element (Nrf2/ARE) small molecule agonists: qHTS cell viability counter screen in human keratinocytes (AID 1919968; active = well fitted curve in the direction sought with a large enough effect in the repeat runs; an effect the other way counts as inactive or inconclusive; also: nearly all actives have a fitted effect of over 55% in size)
Procedure, shortened: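 Parallel cytotoxicity read: KeratinoSens HaCaT cells, compound treatment 23 h, viability by CellTiter-Fluor fluorescence 1 h post-reagent.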

[2] = Nuclear factor erythroid 2-related factor 2/antioxidant responsive element (Nrf2/ARE) small molecule agonists: luciferase reporter gene qHTS assay in human keratinocytes (AID 1919969); also: nearly all actives have a fitted effect of over 35% in size
[3] = target: Gonadotropin-releasing hormone receptor (Homo sapiens) (UniProt P30968); experiment: Human gonadotropin-releasing hormone receptor (GnRHR) small molecule agonists, calcium flux assay in GnRHR-HEK293 cells (AID 1920063); also: nearly all actives have a fitted effect of over 35% in size
Sequence of Gonadotropin-releasing hormone receptor (Homo sapiens) (P30968 whole entry, looked up): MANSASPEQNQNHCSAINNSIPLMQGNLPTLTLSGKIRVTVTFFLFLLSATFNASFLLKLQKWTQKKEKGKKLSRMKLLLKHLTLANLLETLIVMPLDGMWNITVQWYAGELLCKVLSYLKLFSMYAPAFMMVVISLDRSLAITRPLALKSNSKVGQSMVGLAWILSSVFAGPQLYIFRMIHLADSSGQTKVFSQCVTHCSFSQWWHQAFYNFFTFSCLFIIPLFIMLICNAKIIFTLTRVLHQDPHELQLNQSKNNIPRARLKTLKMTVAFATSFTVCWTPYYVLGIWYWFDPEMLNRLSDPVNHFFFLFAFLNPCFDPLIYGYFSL
Procedure, shortened: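 Calcium flux, agonist mode, human GnRHR stably integrated in HEK293; dye 1 h at 37 C before compound; Ex/Em=480/540 kinetic read, 3 min; 15 concentrations, triplicate.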

[4] = target: KiSS-1 receptor (Homo sapiens) (UniProt Q969F8); experiment: Human kisspeptin (KISS1R) small molecule agonists, calcium flux assay in KISS1R-HEK293 cells (AID 1920064; active = well fitted curve in the direction sought with a large enough effect in the repeat runs; an effect the other way counts as inactive or inconclusive)
Sequence of KiSS-1 receptor (Homo sapiens) (Q969F8 whole entry, looked up): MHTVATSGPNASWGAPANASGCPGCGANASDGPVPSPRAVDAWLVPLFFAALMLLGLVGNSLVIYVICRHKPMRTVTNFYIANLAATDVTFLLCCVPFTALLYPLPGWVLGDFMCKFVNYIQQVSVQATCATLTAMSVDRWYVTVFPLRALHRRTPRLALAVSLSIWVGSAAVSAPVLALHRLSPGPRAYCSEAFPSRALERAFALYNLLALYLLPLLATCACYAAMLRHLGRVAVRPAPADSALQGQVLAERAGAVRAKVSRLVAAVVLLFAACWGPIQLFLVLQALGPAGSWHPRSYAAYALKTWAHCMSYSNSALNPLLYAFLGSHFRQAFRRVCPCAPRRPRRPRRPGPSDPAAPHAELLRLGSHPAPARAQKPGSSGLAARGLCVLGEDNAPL
Procedure, shortened: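 Triplicate 15-concentration series were applied to dye-loaded human KISS1R HEK293 cells, and agonist-evoked calcium fluorescence was captured for 3 min.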

[5] = G protein-coupled receptor (GPCR) small molecule agonists, calcium flux assay: HEK293 wild type cell line counter screen (AID 1920065)
Procedure, shortened: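 Non-specific calcium responders were flagged by adding DMSO-dissolved compounds to dye-loaded cells and reading 480/540 nm fluorescence each second for 3 min; ATP served as positive control.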

[6] = p53 small molecule agonists, cell-based qHTS assay with human liver microsomes (AID 1963577)
Procedure, shortened: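 Fluorescence of the beta-lactamase reporter in p53RE-bla cells, detected with LiveBLAzer substrate (2 h, room temperature, dark), served as the read-out after 16 h compound exposure at 37 C with human liver microsomes and NADPH, each 0.5 mg/mL final.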

[7] = p53 small molecule agonists, cell-based qHTS assay with rat liver microsomes (AID 1963578)
Procedure, shortened: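 Cells carrying a p53 response element–beta-lactamase reporter were plated and rested 5 h, then dosed with compound in DMSO plus rat liver microsomes and NADPH, each at 0.5 mg/mL final. After 16 h at 37 C, LiveBLAzer substrate was added for 2 h.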

[8] = p53 small molecule agonists, cell-based qHTS assay with human liver microsomes: qHTS cell viability counter screen (AID 1963579); also: nearly all actives have a fitted effect of over 45% in size
Procedure, shortened: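 Cytotoxicity counter screen: p53RE-bla, 4,000 cells/well; 5 h settle, 37 C/5% CO2; cpd + HLM 0.5 mg/mL + NADPH 0.5 mg/mL (final); 16 h, 37 C; CellTiter-Glo, 30 min RT, luminescence.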

[9] = p53 small molecule agonists, cell-based qHTS assay with rat liver microsomes: qHTS cell viability counter screen (AID 1963580); also: nearly all actives have a fitted effect of over 45% in size
Procedure, shortened: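 Cytotoxicity counter screen: intracellular ATP measured by CellTiter-Glo luminescence in the same wells as the beta-lactamase reporter read, on HCT-116 p53RE-bla cells exposed 16 h at 37 C to compounds with rat liver microsomes and NADPH, each 0.5 mg/mL final.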

[10] = p53 small molecule agonists, cell-based qHTS assay: qHTS cell viability counter screen (AID 1963581); also: nearly all actives have a fitted effect of over 45% in size
Procedure, shortened: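 Multiplexed with the reporter read, a CellTiter-Glo step (30 min, room temperature) gauges ATP-based viability of HCT-116 p53RE-bla cells after 16 h compound incubation at 37 C.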

[11] = p53 small molecule agonists, cell-based qHTS assay (AID 1963582; active = well fitted activation curve with a large enough effect in the signal ratio in the repeat runs, not every such curve was filed as active; the % refers to the signal ratio)
Procedure, shortened: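 Beta-lactamase reporter cells (p53RE-bla) treated with compounds for 16 h at 37 C; FRET substrate, 2 h, room temperature; fluorescence intensity.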

[12] = target: 5-hydroxytryptamine receptor 2A (Homo sapiens) (UniProt P28223); experiment: 5-hydroxytryptamine receptor 2A (HTR2A) small molecule antagonists, cell-based qHTS assay (AID 1963586); also: nearly all actives have a fitted effect of over 45% in size
Sequence of 5-hydroxytryptamine receptor 2A (Homo sapiens) (P28223 whole entry, looked up): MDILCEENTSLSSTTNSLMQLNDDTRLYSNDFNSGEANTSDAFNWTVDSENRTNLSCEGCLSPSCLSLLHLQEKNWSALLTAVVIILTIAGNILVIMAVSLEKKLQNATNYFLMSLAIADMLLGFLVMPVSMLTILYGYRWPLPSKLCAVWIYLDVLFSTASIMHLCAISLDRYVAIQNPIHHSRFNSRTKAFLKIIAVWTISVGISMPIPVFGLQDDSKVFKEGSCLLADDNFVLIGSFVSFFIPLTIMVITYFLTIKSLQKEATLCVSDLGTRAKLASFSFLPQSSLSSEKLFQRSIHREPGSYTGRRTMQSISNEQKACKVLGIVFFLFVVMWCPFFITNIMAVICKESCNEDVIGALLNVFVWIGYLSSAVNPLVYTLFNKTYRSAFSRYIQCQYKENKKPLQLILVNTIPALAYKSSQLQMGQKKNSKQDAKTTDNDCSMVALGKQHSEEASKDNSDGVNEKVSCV
Procedure, shortened: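 CHO cells stably expressing human HTR2A were plated for 18 h at 37 C, then loaded with calcium dye for 1 h. Compounds were preincubated 5 min at room temperature before DOI (4 nM solution) was added. Kinetic fluorescence was read for 3 min.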

[13] = target: 5-hydroxytryptamine receptor 2A (Homo sapiens) (UniProt P28223); experiment: 5-hydroxytryptamine receptor 2A (HTR2A) small molecule agonists, cell-based qHTS assay (AID 1963587); also: nearly all actives have a fitted effect of over 30% in size
Procedure, shortened: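 CHO cells stably expressing human HTR2A, plated 18 h, loaded with calcium dye 1 h at 37 C. Agonist mode: compounds added and intracellular calcium fluorescence recorded kinetically for 2 min at 1 sec intervals.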

[14] = target: Muscarinic acetylcholine receptor M1 (Homo sapiens) (UniProt P11229); experiment: Cholinergic receptor muscarinic 1 (CHRM1) small molecule antagonists, cell-based qHTS assay (AID 1963588); also: nearly all actives have a fitted effect of over 40% in size
Sequence of Muscarinic acetylcholine receptor M1 (Homo sapiens) (P11229 whole entry, looked up): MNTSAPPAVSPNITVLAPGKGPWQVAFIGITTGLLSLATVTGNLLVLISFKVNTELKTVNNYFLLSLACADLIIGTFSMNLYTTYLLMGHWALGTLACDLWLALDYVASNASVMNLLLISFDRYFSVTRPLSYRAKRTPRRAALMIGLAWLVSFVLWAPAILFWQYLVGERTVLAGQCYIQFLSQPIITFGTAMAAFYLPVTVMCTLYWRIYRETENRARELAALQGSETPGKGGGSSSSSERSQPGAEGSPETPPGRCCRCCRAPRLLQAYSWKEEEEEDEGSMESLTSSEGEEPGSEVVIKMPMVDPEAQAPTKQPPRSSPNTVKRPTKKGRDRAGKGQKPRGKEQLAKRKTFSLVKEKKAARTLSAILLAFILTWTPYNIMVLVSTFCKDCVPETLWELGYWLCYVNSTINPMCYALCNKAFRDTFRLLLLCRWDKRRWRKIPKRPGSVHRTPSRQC
Procedure, shortened: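 Compounds were tested at 15 concentrations in three independent runs. Dye-loaded CHRM1-CHO cells were exposed 5 min at room temperature before stimulation by acetylcholine added at 50nM. Intracellular calcium was read kinetically on FDSS for 3 min.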

[15] = target: Muscarinic acetylcholine receptor M1 (Homo sapiens) (UniProt P11229); experiment: Cholinergic receptor muscarinic 1 (CHRM1) small molecule agonists, cell-based qHTS assay (AID 1963589); also: nearly all actives have a fitted effect of over 35% in size
Procedure, shortened: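 qHTS, 15-point titration, 3 independent runs: compounds pin-transferred onto dye-loaded CHRM1-CHO cells (human M1), calcium fluorescence followed every second to detect agonism.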

[16] = cAMP Responsive Elements (CRE) small molecule agonists, cell-based qHTS assay (AID 1963590)
Procedure, shortened: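 Quantitative HTS for CRE agonists: HEK 293T CRE-bla cells, overnight plating, 3 h compound incubation at 37 C/5% CO2, then 2 h room-temperature LiveBLAzer B/G FRET substrate loading.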

[17] = cAMP Responsive Elements (CRE) small molecule antagonists, cell-based qHTS assay (AID 1963591; active = well fitted inhibition curve with a large enough effect in the signal ratio in the repeat runs, not every such curve was filed as active; the % refers to the signal ratio)
Procedure, shortened: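 Fluorescence intensity from cleaved LiveBLAzer B/G substrate (2 h, room temperature) quantified CRE-bla activity in HEK 293T cells exposed 3 h to compound with 0.25 uM final NKH477.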

[18] = target: Beta-2 adrenergic receptor (Homo sapiens) (UniProt P07550); experiment: Adrenergic beta2 receptor (ADRB2) small molecule antagonists, cell-based qHTS assay (AID 1963592); also: series mostly up to about 92 µM; nearly all actives have a fitted effect of over 50% in size
Sequence of Beta-2 adrenergic receptor (Homo sapiens) (P07550 whole entry, looked up): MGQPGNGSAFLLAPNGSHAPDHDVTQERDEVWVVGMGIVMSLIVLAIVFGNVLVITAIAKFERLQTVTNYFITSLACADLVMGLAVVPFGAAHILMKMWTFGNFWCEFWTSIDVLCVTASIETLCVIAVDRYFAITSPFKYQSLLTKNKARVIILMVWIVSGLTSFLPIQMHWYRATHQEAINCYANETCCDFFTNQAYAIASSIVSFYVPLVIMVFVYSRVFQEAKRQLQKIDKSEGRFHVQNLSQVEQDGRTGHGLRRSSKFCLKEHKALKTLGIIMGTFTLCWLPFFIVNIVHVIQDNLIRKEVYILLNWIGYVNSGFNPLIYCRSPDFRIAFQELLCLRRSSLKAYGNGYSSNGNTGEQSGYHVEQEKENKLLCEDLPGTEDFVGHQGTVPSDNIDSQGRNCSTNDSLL
Procedure, shortened: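 Assay format: CHO-ADRB2 cells, 18-20hr seeding at 37C/5% CO2, then compound plus 1nM isoproterenol agonist mix for 0.5hr RT. Homogeneous time-resolved fluorescence cAMP detection after 1hr, expressed as 665/615 nm ratio.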

[19] = target: D(2) dopamine receptor (Homo sapiens) (UniProt P14416); experiment: Dopamine D2 receptor (DRD2) small molecule agonists, cell-based qHTS assay (AID 1963594); also: nearly all actives have a fitted effect of over 35% in size
Sequence of D(2) dopamine receptor (Homo sapiens) (P14416 whole entry, looked up): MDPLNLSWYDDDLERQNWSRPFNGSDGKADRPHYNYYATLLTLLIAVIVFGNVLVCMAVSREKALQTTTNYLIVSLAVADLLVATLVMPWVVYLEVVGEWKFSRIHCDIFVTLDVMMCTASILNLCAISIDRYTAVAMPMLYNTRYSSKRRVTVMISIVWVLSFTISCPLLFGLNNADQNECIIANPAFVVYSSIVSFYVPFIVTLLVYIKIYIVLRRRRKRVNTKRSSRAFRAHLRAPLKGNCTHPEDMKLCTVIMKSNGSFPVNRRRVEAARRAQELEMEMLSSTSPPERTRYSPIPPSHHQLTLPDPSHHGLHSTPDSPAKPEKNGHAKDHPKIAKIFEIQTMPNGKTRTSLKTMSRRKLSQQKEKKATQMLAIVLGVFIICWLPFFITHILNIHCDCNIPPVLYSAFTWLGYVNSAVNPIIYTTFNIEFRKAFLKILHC
Procedure, shortened: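 HEK293 cells stably expressing human DRD2, pre-treated with PDE inhibitor Ro20-1724 (0.1 mM final) and compound 10 min at room temperature, then stimulated with NKH477 (200nM […]) for 30 min. cAMP read by HTRF (665/620 nm).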

[20] = target: D(2) dopamine receptor (Homo sapiens) (UniProt P14416); experiment: Dopamine D2 receptor (DRD2) small molecule antagonists, cell-based qHTS assay (AID 1963595; active = well fitted inhibition curve with a large enough effect in the signal ratio in the repeat runs, with a control signal flat; the % refers to the signal ratio)
Procedure, shortened: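 In this cell-based antagonist screen, compounds act for 10 min at room temperature before a 30 min challenge with 12 nM quinpirole and 200 nM NKH477. cAMP is quantified by HTRF competition in DRD2-HEK293 cells containing 0.1 mM Ro20-1724.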
% is scaled to controls: 0 for no effect and ±100 for the full control effect.

Cc1ncc(CNC(=O)N(CCCl)N=O)c(N)n1
inactive: Potency [1] | Potency [2] | Potency [3] | Potency [4] | Potency [5] | Potency [6] | Potency [7] | Potency [8] | Potency [9] | Potency [10] | Potency [11] | Potency [12] | Potency [13] | Potency [14] | Potency [15] | Potency [16] | Potency [17] | Potency [18] | Potency [19] | Potency [20]

C=CCOC(N)=O
inactive: Potency [1] | Potency [2] | Potency [3] | Potency [4] | Potency [5] | Potency [6] | Potency [7] | Potency [8] | Potency [9] | Potency [10] | Potency [11] | Potency [12] | Potency [13] | Potency [14] | Potency [15] | Potency [16] | Potency [17] | Potency [18] | Potency [19] | Potency [20]

Cc1ccc2cc(C)ccc2c1
inactive: Potency [1] | Potency [2] | Potency [3] | Potency [4] | Potency [5] | Potency [6] | Potency [7] | Potency [8] | Potency [9] | Potency [10] | Potency [11] | Potency [12] | Potency [13] | Potency [14] | Potency [15] | Potency [16] | Potency [17] | Potency [18] | Potency [20]

Brc1c(Br)c(Br)c(Oc2c(Br)c(Br)c(Br)c(Br)c2Br)c(Br)c1Br
inactive: activity change, negative = cytotoxicity [1] -0.108% [at 19 µM] | activity, positive = activation [2] -3.66% [at 19 µM] | activity change [3] -0.419% [at 11.8 µM, stronger effect = higher value] | activation [4] -2.44% [at 15.8 µM] | activation [5] 1.15% [at 11.8 µM] | activation [6] -0.0858% [at 13.5 µM] | activation [7] 0.633% [at 13.6 µM] | activity change, negative = cytotoxicity [8] 1.7% [at 13.5 µM] | activity change, negative = cytotoxicity [9] 4.17% [at 13.5 µM] | activity change, negative = cytotoxicity [10] 13.8% [at 13.5 µM] | activation [11] 0.0757% [at 13.5 µM] | activity, negative = inhibition [12] 9.26% [at 12.7 µM] | activation [13] 1.53% [at 15.9 µM] | activity, negative = inhibition [14] -22.2% [at 12.6 µM] | activation [15] -0.663% [at 15.8 µM] | activation [16] 0.588% [at 19 µM] | activity change, negative = inhibition [17] -8.08% [at 18.9 µM] | activity change, negative = inhibition [18] 1.07% [at 19 µM] | activity change, negative = inhibition [20] 0.371% [at 18.9 µM]

CC(C)(Cl)Cl
inactive: Potency [1] | Potency [2] | Potency [3] | Potency [4] | Potency [5] | Potency [6] | Potency [7] | Potency [8] | Potency [9] | Potency [10] | Potency [11] | Potency [12] | Potency [13] | Potency [14] | Potency [15] | Potency [16] | Potency [17] | Potency [18] | Potency [20]

C=C(C)C(=O)OCC(CC)CCCC (configuration not stated)
inactive: Potency [1] | Potency [2] | Potency [3] | Potency [4] | Potency [5] | Potency [6] | Potency [7] | Potency [8] | Potency [9] | Potency [10] | Potency [11] | Potency [12] | Potency [13] | Potency [14] | Potency [15] | Potency [16] | Potency [17] | Potency [18] | Potency [19] | Potency [20]

CC(C)(C)C(=O)CCl
inactive: Potency [1] | Potency [2] | Potency [3] | Potency [4] | Potency [5] | Potency [6] | Potency [7] | Potency [8] | Potency [9] | Potency [10] | Potency [11] | Potency [12] | Potency [13] | Potency [14] | Potency [15] | Potency [16] | Potency [17] | Potency [18] | Potency [19] | Potency [20]

CC(C(=O)c1ccccc1)N(C)C (configuration not stated)
inactive: Potency [1] | Potency [2] | Potency [3] | Potency [4] | Potency [5] | Potency [6] | Potency [7] | Potency [8] | Potency [9] | Potency [10] | Potency [11] | Potency [12] | Potency [13] | Potency [14] | Potency [15] | Potency [16] | Potency [17] | Potency [18] | Potency [19] | Potency [20]
